The sample as a whole holds a higher share of hits than the screen did.
Dicer inh: inhibitors of Dicer pre-microRNA processing, primary screen, biochemical, cat-ELCCA, chemiluminescence; Endoribonuclease Dicer (Homo sapiens), Q9UPY3; hit rate 6% among 47,000; z-score at 25 µM; cat-ELCCA pre-miR-21 Dicer processing; stronger effect = higher value; in the data active means z-score above about 3, passing the limit was not always enough;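 further: higher signal means more uncleaved substrate so more Dicer inhibition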
Target sequence (Q9UPY3 whole entry, looked up): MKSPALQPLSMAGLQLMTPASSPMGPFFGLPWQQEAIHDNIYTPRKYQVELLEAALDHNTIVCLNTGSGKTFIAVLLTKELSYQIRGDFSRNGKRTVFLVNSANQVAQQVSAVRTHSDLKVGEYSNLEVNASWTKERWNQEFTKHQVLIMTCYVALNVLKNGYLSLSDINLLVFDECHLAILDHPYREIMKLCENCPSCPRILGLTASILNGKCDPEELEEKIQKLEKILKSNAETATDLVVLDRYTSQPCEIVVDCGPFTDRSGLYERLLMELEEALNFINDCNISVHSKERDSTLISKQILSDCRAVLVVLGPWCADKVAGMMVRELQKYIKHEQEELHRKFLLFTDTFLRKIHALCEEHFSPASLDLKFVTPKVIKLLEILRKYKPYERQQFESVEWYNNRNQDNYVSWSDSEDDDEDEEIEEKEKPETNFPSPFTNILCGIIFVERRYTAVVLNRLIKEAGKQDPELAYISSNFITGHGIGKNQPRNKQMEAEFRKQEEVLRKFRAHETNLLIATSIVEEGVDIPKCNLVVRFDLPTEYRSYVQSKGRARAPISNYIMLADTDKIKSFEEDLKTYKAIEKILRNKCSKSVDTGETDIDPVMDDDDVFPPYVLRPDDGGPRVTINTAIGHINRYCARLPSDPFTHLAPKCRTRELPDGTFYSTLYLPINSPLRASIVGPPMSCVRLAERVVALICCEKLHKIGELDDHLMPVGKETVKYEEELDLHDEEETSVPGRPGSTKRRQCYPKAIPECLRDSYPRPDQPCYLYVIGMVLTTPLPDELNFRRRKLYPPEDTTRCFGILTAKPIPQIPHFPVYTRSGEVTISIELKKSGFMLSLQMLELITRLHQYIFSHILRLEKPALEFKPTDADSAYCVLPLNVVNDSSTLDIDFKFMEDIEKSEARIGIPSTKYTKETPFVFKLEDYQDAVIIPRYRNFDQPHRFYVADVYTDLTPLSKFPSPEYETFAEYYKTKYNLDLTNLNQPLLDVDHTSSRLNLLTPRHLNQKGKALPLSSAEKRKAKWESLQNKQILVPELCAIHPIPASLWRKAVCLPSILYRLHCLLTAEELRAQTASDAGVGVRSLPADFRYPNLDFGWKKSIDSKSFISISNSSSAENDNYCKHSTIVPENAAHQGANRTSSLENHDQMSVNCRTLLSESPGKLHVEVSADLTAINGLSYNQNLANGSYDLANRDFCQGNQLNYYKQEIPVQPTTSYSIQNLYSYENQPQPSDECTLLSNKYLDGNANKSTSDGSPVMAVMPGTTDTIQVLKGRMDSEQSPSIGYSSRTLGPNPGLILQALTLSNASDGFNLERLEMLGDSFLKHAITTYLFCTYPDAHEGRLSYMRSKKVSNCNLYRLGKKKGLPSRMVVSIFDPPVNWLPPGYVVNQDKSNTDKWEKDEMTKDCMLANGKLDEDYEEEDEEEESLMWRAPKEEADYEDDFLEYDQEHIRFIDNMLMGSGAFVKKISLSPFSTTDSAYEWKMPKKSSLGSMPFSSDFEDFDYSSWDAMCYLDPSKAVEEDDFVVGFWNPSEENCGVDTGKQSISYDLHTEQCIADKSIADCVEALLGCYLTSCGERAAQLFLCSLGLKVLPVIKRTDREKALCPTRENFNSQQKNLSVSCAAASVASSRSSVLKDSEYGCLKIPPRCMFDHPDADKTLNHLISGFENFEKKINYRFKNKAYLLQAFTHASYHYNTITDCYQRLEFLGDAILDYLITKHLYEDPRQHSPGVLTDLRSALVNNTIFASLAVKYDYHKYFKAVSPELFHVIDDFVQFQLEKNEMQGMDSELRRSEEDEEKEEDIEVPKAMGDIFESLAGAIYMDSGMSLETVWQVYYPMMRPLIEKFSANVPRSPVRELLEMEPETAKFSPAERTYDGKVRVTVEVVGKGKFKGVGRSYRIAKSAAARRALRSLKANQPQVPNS
Numbers stand for hits; n = inactive.

SMILES | Dicer inh
CCCCCc1c(C)nc(Nc2nc(C)c3cccc(C)c3n2)[nH]c1=O | n
O=c1nc(SCc2c(Cl)cccc2Cl)nc(-c2ccc(Cl)cc2)[nH]1 | 5.9
CCCCCOc1cccc(C2c3c(oc4ccccc4c3=O)C(=O)N2c2nccs2)c1 (configuration not stated) | n
CC(C)(C)/C(O)=C/c1nc2cc([N+](=O)[O-])ccc2[nH]c1=O | n
Cc1cc(Cl)ccc1NC(c1ccccn1)c1ccc2cccnc2c1O (configuration not stated) | 9.1
Cc1ccc(-c2nc(NC(=O)CCC(=O)O)sc2C)cc1Cl | n
CCOCCOC(=O)C1=C(C)NC2=C(C(=O)CC(c3ccc(Cl)cc3)C2)C1c1ccccc1F (configuration not stated) | n
COc1ccc(-c2c[nH]n3c(=O)cc(C)nc23)cc1OC | n
Cn1c2c(c3ccccc31)/C(=N/O)CCC2 | 3.9
Cc1sc(=Nc2ccccc2)n(-c2ccccc2)c1C | n
CC1=C(C(=O)OCCOC(C)C)C(c2ccc(C)o2)C2=C(CCCC2=O)N1 (configuration not stated) | n
CC1(C)OC(=O)C2(C(=O)O1)C1C3C4CC5C6C4C1C6C2C53 (configuration not stated) | n
CCOC(=O)c1cc(C(C)(C)C)[nH]c(=S)c1C#N | n
O=C(Oc1ccc2cc(Br)ccc2c1)c1ccco1 | 5.8
Cn1nc(OS(=O)(=O)c2ccc(Cl)cc2Cl)cc1C(F)(F)F | n
O=C(Oc1nsnc1N1CCOCC1)N1CCOCC1 | 3.1
CCCCN1C(=O)C2(/C(=C(/O)c3ccc(OC)cc3)C(=O)C(=O)N2CCOC)c2ccccc21 (configuration not stated) | 3.7
CC(C)N1C(=O)C(O)(CC(=O)c2ccc3c(c2)OCO3)c2ccccc21 (configuration not stated) | n
COc1ccc(C2Nc3ccc(C(=O)c4ccccc4)cc3NC3=C2C(=O)CCC3)c(OC)c1 (configuration not stated) | n
Cc1cccc(-c2nnc(-c3ccccc3)o2)c1 | n
COc1cc(N(C)C)c(OC)cc1/C=C(\C#N)c1ccc([N+](=O)[O-])cc1 | n
Clc1ccc(OCCSc2n[nH]c3nc4ccccc4n23)cc1 | n
O=C1C(Oc2ccccc2)C(c2ccc3c(c2)OCO3)N1Cc1ccc2c(c1)OCO2 (configuration not stated) | n
O=C(c1ccc(Cl)cc1)c1cc2cc(Br)cc(Br)c2o1 | n
COc1ccc(C2/C(=C(\O)c3ccc(C)cc3)C(=O)C(=O)N2CCN(C)C)cc1OC (configuration not stated) | n
SMILES | Dicer inh
O=c1c2ccccc2c(-c2ccc(Cl)cc2)nn1CN1CCOCC1 | n
Cc1ccc(N=Nc2c(C)[nH]n(-c3ccccc3)c2=O)c(C)c1 | n
Fc1ccc(Nc2nc(-c3ccc(F)c(F)c3)cs2)c(F)c1 | 60.2
FC(F)(F)c1cccc(NC(=S)Nc2ccccc2)c1 | n
Cc1nc(-c2ccc(C(F)(F)F)cn2)nc(N2CCCCC2)c1Cl | n
COc1ccc(-c2nnc3c4cnn(-c5ccccc5)c4ncn23)cc1OC | n
O=C(c1nc2nc(-c3ccc(Cl)cc3)cc(C(F)(F)F)n2n1)N1CCOCC1 | n
Cc1ccccc1-n1c(N)cc(=O)n(Cc2ccccc2)c1=O | n
Cc1ccc(C(=O)Nc2cc(C#N)c3sc4ccccc4n3c2=O)cc1 | 4.8
CSc1ssc(=Nc2ccc(C)c(Cl)c2)c1-c1ccccc1 | n
Cc1ccccc1OCc1nc(C#N)c(NCCN(C)C)o1 | n
CSc1ccc(C2c3c(oc4ccc(C)cc4c3=O)C(=O)N2c2ccccn2)cc1 (configuration not stated) | n
COc1cc(C2c3c(oc4cc(C)c(C)cc4c3=O)C(=O)N2c2ccc(C)cn2)ccc1O (configuration not stated) | 15
COC(=O)c1sccc1-c1ccc(CN2CCN(c3ccccc3)CC2)o1 | n
O=C(C1CC(c2c(F)cccc2Cl)=NO1)N1CCOCC1 (configuration not stated) | n
CN1C(=O)c2cccc3c(S(=O)(=O)NCCCC(=O)O)ccc1c23 | n
Nc1ccc(-c2nc3cc4sc(-c5ccc(N)cc5)nc4cc3s2)cc1 | n
COc1ccc(O)c(C2=NN3C(C2)c2ccccc2OC3c2cccs2)c1 (configuration not stated) | 11.1
CC(C)(C)C1CCc2c(sc(NC(=O)CCC(=O)O)c2C(=O)Nc2ccccc2Cl)C1 (configuration not stated) | n
COc1ccc(C(=O)N=S2CCN(S(=O)(=O)c3ccc(Cl)cc3)CC2)cc1 | n
Cn1nccc1NC(=O)CC1(CC(=O)O)CCCCC1 | n
CCn1cc(C(=O)O)c(=O)c2cc3c(cc21)OCO3 | n
CCOc1ccccc1C1C(C(=O)OC2CCCC2)=C(C)NC2=C1C(=O)CCC2 (configuration not stated) | n
CN(C)C(=O)C(=O)c1c(-c2ccccc2)[nH]c2ccc(Cl)cc12 | n
O=C(c1ccc([N+](=O)[O-])cc1)N1CC(Oc2ccc(Cl)cc2)C1 | n
SMILES | Dicer inh
COc1ccc(C2Nc3ccccc3NC3=C2C(=O)CC(c2ccc(OC)c(OC)c2)C3)cc1 (configuration not stated) | n
C/C(N)=N/C(=S)Nc1ccc(Cl)cc1 | n
CCOc1cc(C2Nc3ccc4ccccc4c3C3=C2C(=O)CC(C)(C)C3)ccc1O (configuration not stated) | n
CCOCCOC(=O)C1=C(C)NC2=C(C(=O)CCC2)C1c1cccc(F)c1 (configuration not stated) | n
CCOCCOC(=O)C1=C(C)NC2=C(C(=O)CC(c3ccccc3)C2)C1c1ccccc1OCC (configuration not stated) | n
CC1CC2(CC(C)(c3csc(Nc4ccccc4)n3)OC2=O)C(=O)O1 (configuration not stated) | 4.91
Cc1ccc(Nc2n[nH]c(=S)s2)cc1 | n
Cc1cc(NC(NC(=O)c2ccccc2C)(C(F)(F)F)C(F)(F)F)no1 | n
COc1ccc(Br)cc1C1CC(=O)c2c(ccc3ccccc23)N1 (configuration not stated) | 3.3
CCc1nnc(NC(=O)c2ccc3nsnc3c2)s1 | n
O=C1CC(c2ccc(Cl)cc2)Sc2nc(-c3ccccc3)nn21 (configuration not stated) | 4.1
Cc1nc(C(=O)N/N=C/c2[nH]ncc2Cl)cs1 | n
Cc1c(C)c(C)c(S(=O)(=O)Oc2c(Cl)cccc2Cl)c(C)c1C | 6.9
COc1ccccc1NC(=O)Nc1nc(-c2ccc(F)c(F)c2)cs1 | n
CCN1C(=O)c2cccc3c(S(=O)(=O)NC(CCSC)C(=O)O)ccc1c23 (configuration not stated) | n
COC(=O)C1=C(C)Nc2nnnn2C1c1ccc(F)cc1 (configuration not stated) | n
CCOc1c(Br)cc(Br)cc1/C=C1/SC(=S)NC1=O | n
O=C(CSc1nc2ccccc2nc1N1CCOCC1)N1CCN(C2CCCCC2)CC1 | n
CCn1c(NCc2ccncc2)nc2ccccc21 | n
O=C1CN(C(=O)c2ccccc2)C(=O)CN1C(=O)c1ccccc1 | n
CCOc1ccc(-c2n[nH]c(C)c2-c2ccccc2)c(O)c1 | 5.1
C=CCn1c(SCC(=O)NNC(=S)NC)nnc1-c1ccccc1 | n
O=C(Nc1ccc([N+](=O)[O-])cc1)c1nnn(-c2ccc([N+](=O)[O-])cc2)c1-c1ccccc1 | n
CCCOc1cccc(C2c3c(oc4ccccc4c3=O)C(=O)N2c2nc(C)c(C)s2)c1 (configuration not stated) | n
CSc1n[nH]c(-c2ccccc2)c1C#N | n
COc1ccc(C(=O)CSc2n[nH]c(-c3ccco3)n2)cc1C | 5.61
C=CCNC(=O)c1cc2ccccc2o1 | n
CC(C)NC(=O)CSc1nnc(-c2ccc3ncccc3c2)n1C | 3.1

Bioassay records (PubChem BioAssay)
